IL1B secr inh = blocks inflammasome-driven IL-1 beta release; THP-1 LPS/ATP IL-1B secretion, AlphaLISA, 16 h; hits give low values; activity change, % at 57.5 µM; 360,000 compounds, 4.7% hits; in the data active means activity change below about -50%; inconclusive means mostly about -30% to -49%
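Secreted IL-1B measured by AlphaLISA bead assay after 16 h compound exposure of THP-1 cells; compounds (final up to 57.5 uM) added 1 h before LPS (250 ng/mL) and ATP (1.25 mM) stimulation; lower signal means less secretion.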
DT40 TDP1 no CPT = qHTS for Inhibitors of human tyrosyl-DNA phosphodiesterase 1 (TDP1): qHTS in cells in absence of CPT | DT40 Tdp1-/- hTDP1 cells, no CPT, ATP luminescence, 48 h | Potency, µM (top dose mostly 46.2 µM), inactives show at the highest dose activity change, negative = growth inhibition, most hits filed as inhibitors | 420,000 compounds, 15% hits | AID 686978, 2013; further: potency means the concentration at half of the fitted maximal effect; nearly all actives have a fitted effect of over 55% in size
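Seeded 400 DT40-hTDP1 cells/well (vehicle DMSO, no 20 nM CPT); pinned compounds; ≥48 hr at 37 °C; CellTiter-Glo luminescence as viability measure.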
TDP1 cell CPT = growth inhibition of DT40 Tdp1-/-;hTDP1 cells with camptothecin (screen for TDP1 inhibitors); AID 686979; Potency, µM (series often up to 46.2 µM), without a hit: top-dose activity change, negative = growth inhibition, usual class: inhibitors; 420,000 compounds, 12% hits; chicken DT40 Tdp1-/-;hTDP1 cells + 20 nM CPT, ATP luminescence, 48 h; further: potency means the concentration at half of the fitted maximal effect; nearly all actives have a fitted effect of over 55% in size
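Cell growth measured by CellTiter-Glo luminescence after a minimum 48 h, 37 C compound exposure with 20 nM CPT in Tdp1-knockout DT40 cells stably expressing hTDP1, seeded 400/well; qHTS titration format.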
ELG1 repair inh = blocks ELG1-dependent DNA repair in HEK293T cells; HEK293T ELG1-luciferase reporter, luminescence, 16 h; DNA damage induced by 5-fluorouridine; Potency, µM (highest dose often 46.1 µM), for inactives: top-dose activity change, negative = inhibition, actives largely listed as inhibitors; 330,000 compounds, 2.3% hits; AID 504467; further: potency means the concentration at half of the fitted maximal effect; nearly all actives have a fitted effect of over 55% in size
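Quantitative HTS, concentration-response format. 2,000 cells/well co-treated with 5-fluorouridine and compound, 16 hr in 5% CO2 at 37 °C; ONE-Glo luminescence read after 30 min.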
TDP1 block = blocks human tyrosyl-DNA phosphodiesterase 1; Q9NUW8; recombinant TDP1, AlphaScreen DNA substrate cleavage; Potency, µM (series often up to 130 µM), for inactives: at the top dose activity change, negative = inhibition, most hits filed as inhibitors; 350,000 compounds, 0.28% hits; further: potency means the concentration at half of the fitted maximal effect; nearly all actives have a fitted effect of over 40% in size
Target sequence (Q9NUW8 whole entry, looked up): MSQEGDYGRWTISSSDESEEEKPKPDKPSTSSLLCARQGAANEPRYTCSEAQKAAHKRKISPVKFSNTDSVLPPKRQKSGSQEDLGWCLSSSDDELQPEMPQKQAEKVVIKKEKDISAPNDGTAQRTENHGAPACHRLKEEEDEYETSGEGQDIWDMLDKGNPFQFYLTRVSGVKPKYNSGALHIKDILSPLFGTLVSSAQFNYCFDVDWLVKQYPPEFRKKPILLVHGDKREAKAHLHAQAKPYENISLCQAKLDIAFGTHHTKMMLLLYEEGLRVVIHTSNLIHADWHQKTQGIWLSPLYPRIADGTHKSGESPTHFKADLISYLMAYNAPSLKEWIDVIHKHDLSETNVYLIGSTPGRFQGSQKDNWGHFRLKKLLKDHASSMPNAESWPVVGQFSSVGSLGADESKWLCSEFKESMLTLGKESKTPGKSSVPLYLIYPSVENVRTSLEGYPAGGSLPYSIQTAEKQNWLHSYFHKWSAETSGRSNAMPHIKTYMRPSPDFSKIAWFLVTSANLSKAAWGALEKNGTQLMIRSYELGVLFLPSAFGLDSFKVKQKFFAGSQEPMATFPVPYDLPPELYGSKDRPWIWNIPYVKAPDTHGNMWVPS
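Tdp1 1 nM final; 15 min RT w/ cpd; substrate 15 nM, 5 min; beads 10 ug/ml, 10 min; AlphaScreen read. Neg ctrl: no enzyme.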
Giardia killer = kills Giardia lamblia; 340,000 compounds, 0.15% hits; Giardia lamblia trophozoite viability; AID 540267; activity change, % at 7.66 µM, hits read low; in the data active means activity change below about -80%; inconclusive means between about -30% and that limit;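 further: parasites exposed to compound for two days anaerobically before the ATP read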
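Viability, read as ATP luminescence: trophozoites at 100 cells/well, compound added, 48 hrs anaerobic at 37 deg C, then 15-30 min room-temperature development before reading.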
Active calls of the source: *; ? = inconclusive; · = not tested or not shown; ! = not confirmed by another sample; [ ] = remark or other dose. Only some compounds are listed: those with a hit (about 19% of all), similar ones and a draw of the others. Unless noted, the call rests on the fitted dose curve; in most records, active means well fitted curve in the direction sought with a large enough effect; inconclusive means small, poorly fitted or top-dose-only effect, or another doubt; inactive means no such curve, though single readings can be large; an effect the other way counts as inactive or inconclusive. On the % scale 0 is the no-effect control and ±100 the full control effect.

SMILES | IL1B secr inh | DT40 TDP1 no CPT | TDP1 cell CPT | ELG1 repair inh | TDP1 block | Giardia killer
Cc1cc(=O)oc2cc(O)c(O)cc12 | · | -28.5% | -12.8% | · | 9.3%[56.1 µM] | ·
COc1ccc(NC(=O)c2ccc(-c3nc(CSc4ccccc4)c(C)o3)cc2)c(OC)c1 | · | -27.3% | -6.8% | · | 2.8% | ·
CCCN(CCO)CCCc1ccccc1 | -4.1 | -15.2% | 1.5% | 19.2% | 0.0% | -3.8
CCCN1CCN(c2ncnc3c2nnn3Cc2ccccc2)CC1 | 22.6 | 20.6µM* | 16.4µM* | -18.7% | -7.8% | 26.2
N#Cc1cc2c(nc1SCC(=O)Nc1sc3c(c1C#N)CCC3)CCC2 | -27.8 | -24.1% | -8.5% | ? | -3.0% | 24.8
COc1ccc(/C=C/c2nccc3ccccc23)cc1OC | · | 14.1µM* | 11.2µM* | · | · | ·
Cc1cn2c(=O)cc(COC(=O)c3cccc(NC(=O)c4ccc(C(C)(C)C)cc4)c3)nc2s1 | · | -10.7% | 10.1% | · | 1.2% | ·
CCOc1ccc(C(=O)Nc2ccc(S(=O)(=O)N(Cc3ccccc3)c3ccccc3)cc2)cc1 | · | 5.17µM* | 5.8µM* | · | 3.6% | ·
Cc1cccc(N2CCN(C(=O)C3COc4ccccc4O3)CC2)c1C (stereo not drawn) | 16.2 | ? | -17.0% | ? | · | -0.2
O=C(C=Cc1ccc2c(c1)OCO2)C=Cc1ccc2c(c1)OCO2 | -18.5 | 23.1µM* | ? | · | · | ·
CCc1ccc(NCc2cc3cc4c(cc3n(CC(=O)Nc3ccc(OC)cc3)c2=O)OCO4)cc1 | · | 4.61µM* | ? | · | 3.8% | ·
COc1ccccc1N(CC(=O)NCc1ccco1)C(=O)CCC(=O)Nc1ccccn1 | 9.9 | -14.2% | 16.6% | -1.0% | 3.8% | -4.9
CC(C)(C)C(=O)NCCc1nc2ccccc2n1CCCCOc1ccccc1 | · | 16.4µM* | ? | · | 3.7% | ·
COc1ccccc1C(=O)Nc1cccc(C(=O)OCc2cc(=O)n3nc(C)sc3n2)c1 | · | -17.5% | 1.5% | · | 8.8% | ·
COc1cc2c(cc1OC(C)=O)C(=O)CCCC2 | -6.0 | 8.3% | -0.9% | · | · | ·
COc1ccc(OCCn2c(C3CC(=O)N(c4ccc(F)cc4)C3)nc3ccccc32)cc1 (stereo not drawn) | · | 18.4µM* | 16.4µM* | · | 0.0% | ·
CCOC(=O)C(=O)NCC(c1cccs1)S(=O)(=O)c1ccc(F)cc1 (stereo not drawn) | -29.0 | -5.7% | -1.9% | 3.4% | -0.3% | 42.0
COc1cc2c(cc1OC)C(c1ccc(Cl)cc1)=NCC2 | ? | 8.2µM* | 16.4µM* | -18.7% | · | -22.2
CCCCS(=O)(=O)c1nc(-c2ccc(Br)cc2)cc(-c2ccccc2)c1C#N | · | 2.59µM* | 3.66µM* | · | -1.3%[12.3 µM] | ·
CC(=O)Cc1cc(O)c2ccccc2c1OC(=O)c1ccccc1 | 26.6 | 14.6µM* | ? | -7.3% | 3.6% | -2.0
N#Cc1c(Cl)nc2c(c1C#N)CCCC2 | -4.0 | 18.4µM* | 5.8% | 0.0% | · | -13.1
COc1ccc(C(=O)c2oc3ccccc3c2NC(=O)COc2ccccc2)cc1 | · | ? | 6.1% | · | -0.4%[12.3 µM] | ·
NC(N)=Nc1nc(-c2ccccc2)c2cc(F)ccc2n1 | -89.9* | 11.6µM* | 20.6µM* | -0.1% | 9.3% | 1.9
COc1ccc(CNC(=O)Cn2c(=O)oc3cc(S(=O)(=O)NCc4ccccc4)ccc32)cc1 | · | ? | ? | · | 0.0% | ·
Cc1ccc(-n2c(SCc3ccccc3F)nc3[nH]ncc3c2=O)cc1Cl | · | 14.6µM* | 20.6µM* | · | 7.6% | ·

Compound activity as filed in PubChem.
